# Most compounds without a hit are left out; they make up all but 2.3% or so of the library.
# Abeta rescue: compounds reversing amyloid beta toxicity in yeast. AID 1347071. Potency, µM (highest dose often 46.1 µM), usual class: activators. yeast expressing A-beta42, growth rescue, OD600, 48 h; response scale: 0% DMSO, 100% iron-clioquinol control. hit rate 0.063% among 410,000; note: nearly all actives have a fitted effect of over 55% in size
#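 Yeast A-beta toxicity model in growth medium with pinned compounds, 48 h at 30 C; growth read as absorbance at 600 nm. Normalized to FeCl3/clioquinol equimolar mix (positive) and DMSO (negative).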
# TDP43 rescue: inhibitors of TDP-43 toxicity in yeast; TDP-43 expressing yeast growth rescue, BacTiter-Glo, 24 h; Potency, µM (doses to about 46.1 µM), for the others: at the top dose growth rescue (activation), most hits filed as activators; hit rate 1.8% among 410,000; AID 652104; note: % of control where 0% means no effect; nearly all actives have a fitted effect of over 50% in size
#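 Yeast cells expressing TDP-43 under galactose induction are exposed to compounds for 24 hr at 30 deg C. BacTiter-Glo luminescence measures growth, so protective compounds score as activators.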
# Chronic BCR inh: chronic active BCR signaling inhibition; Potency, µM (series often up to 46.1 µM), for the others: at the highest dose activity change, negative = inhibition, hits mostly inhibitors; AID 493014; hit rate 0.05% among 340,000; ABC-DLBCL IkBa-CBG/CBR reporter, luminescence ratio, 4 h; active = well fitted inhibition curve with a large enough effect in the signal ratio, with a control signal flat, not every such curve was filed as active; inconclusive = small, poorly fitted or top-dose-only effect, or effect the other way, or a change in a side signal; the % refers to the signal ratio;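 note: plate controls were basal doxycycline-induced cells for no effect and cells given 10 µM MG132 for full effect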
#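 Compounds up to 46 uM were incubated four hours with TMD8 cells whose green CBG68 luciferase is fused to IkappaBalpha; red CBR luminescence normalised the signal, and concentration-effect curves were fitted to fusion, red and ratio data.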
# FUS yeast rescue: rescues growth of FUS-expressing yeast. S. cerevisiae FUS-expressing, growth rescue, OD600, 24 h. Potency, µM (series often up to 76.6 µM), usual class: activators. hit rate 0.24% among 390,000;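 note: plate controls were DMSO vehicle for no effect and reference control for full effect; nearly all actives have a fitted effect of over 55% in size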
#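 Steps: raffinose overnight preculture; dilution to OD 0.005 in 2% galactose minimal medium; compound addition (concentration series); 24hr at 30C, 99% humidity; absorbance read at 600 nm.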
# aSyn rescue: alpha-synuclein toxicity inhibition in yeast. Potency, µM (highest dose often 46.1 µM), for inactives: at the highest dose growth rescue (activation), most hits filed as activators. Yeast expressing alpha-synuclein, growth rescue, BacTiter-Glo, 24 h. AID 652106. hit rate 0.14% among 370,000; note: % of control where 0% means no effect; nearly all actives have a fitted effect of over 65% in size
#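 Screening used galactose-induced yeast with toxic alpha-synuclein levels, exposed to compound for 24 hr at 30 deg C. Cell growth, read with BacTiter-Glo luminescence, gave the measured signal.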
# uPA generation: blocks generation of uPA at the cell surface; cell surface uPA generation assay, qHTS; Potency, µM (series often up to 38.3 µM), for inactives: at the highest dose activity change, negative = inhibition, actives largely listed as inhibitors; hit rate 0.31% among 330,000; active = well fitted inhibition curve with a large enough effect; inconclusive = small, poorly fitted or top-dose-only effect; inactive = no such curve, though single readings can be large or run the other way; tested in mouse RAW 264.7 cells; note: % is set by controls: 0 for no effect and ±100 for the full control effect; nearly all actives have a fitted effect of over 55% in size
# Active calls of the source: *; i = inactive; ? = inconclusive; · = no result given. Unless noted, calls come from the whole dose curve; as a rule, active = well fitted curve in the direction sought with a large enough effect; inconclusive = small, poorly fitted or top-dose-only effect, or another doubt; inactive = no such curve, though single readings can be large; an effect the other way counts as inactive or inconclusive. Potency is the fitted concentration of half-maximal effect.
SMILES,Abeta rescue,TDP43 rescue,Chronic BCR inh,FUS yeast rescue,aSyn rescue,uPA generation
O=C1c2ccccc2-c2onc3ccc(Oc4ccccc4)c1c23,i,7.1µM*,?,·,?,-9%
Cc1ccc(C)c(NC(=O)C2COc3ccccc3O2)c1 (stereo unspecified),i,?,?,i,3%,-19%
COc1ccc(-c2csc3ncnc(N4CCN(c5ccccc5)CC4)c23)cc1,i,11µM*,2%,i,15%,10%
Cc1cc(C)nc(SCc2nnc(SCC(=O)Nc3c(C)cccc3C)o2)n1,i,-4%,1%,i,2%,2%
CCN(CC)C(=O)C1CC(c2ccc(OC)cc2)=NO1 (stereo unspecified),i,-16%,?,i,-1%,·
COc1ccc(NC(=O)c2cc(-c3cc(F)ccc3OC(C)C)n[nH]2)c(OC)c1,i,20µM*,·,i,1%,·
CCc1ccccc1OCC(=O)Nc1ccc(F)c(S(=O)(=O)N2CCOCC2)c1,i,16µM*,?,i,7%,-15%
CCOc1ccc(-c2cn(-c3ccc(OC)cc3)c(SC)n2)cc1,i,13µM*,-3%,i,7%,5%
O=C(NCCc1csc2nc(-c3ccccc3F)nn12)c1ccccc1C(F)(F)F,i,18µM*,·,i,·,·
COc1ccc(C2CC(=O)N(C)c3ccccc3S2)cc1 (stereo unspecified),i,13µM*,?,i,18%,-14%
CCc1n[nH]c(=S)n1N=C1CCC(C)CC1 (stereo unspecified),i,3.5µM*,0%,i,-10%,8%
CN(CC(=O)Nc1ccc(OC(F)(F)F)cc1)S(=O)(=O)c1ccc2c(c1)CCC(=O)N2,i,6%,·,i,·,·
COC(=O)c1ccccc1NC(=S)NC(=O)C1CC1,i,-6%,?,i,-5%,2%
CCN(CC)C(=O)c1cccc(-c2csc(C(C)(O)c3ccc(F)c(F)c3)n2)c1 (stereo unspecified),i,14µM*,·,?,1%,·
CC1=Nc2cc(C(=O)N3CCCC3)ccc2Sc2c(C)ccc(C)c21,·,13%,4%,?,?,4µM*
Cc1cc2nccc(-c3ccncc3)n2n1,i,6%,0%,i,0%,1%
Cc1[nH]n(-c2ccc(Cl)cc2)c(=O)c1C(=O)c1ccccc1,i,-92%,?,i,-65%,-5%
Cc1ccnc(NC(=O)c2cc([N+](=O)[O-])cc([N+](=O)[O-])c2)c1,i,-11%,-7%,i,2%,3%
COc1cccc(C2=CC(c3ccccc3F)n3ncc(C(=O)Nc4ccc(F)cc4)c3N2)c1 (stereo unspecified),i,22µM*,·,i,·,·
O=C1C=C(c2ccccc2Oc2ccccc2)C[C@@H](c2ccc3c(c2)OCO3)C1,i,0%,0%,i,0%,-2%
CCn1nc(C(=O)N2CCN(Cc3nc4ccccc4s3)CC2)c2ccccc2c1=O,i,0%,?,i,-9%,4%
Cc1ccc(-n2c(C)cc(/C=C(\C#N)C(=O)Nc3ccc(C)c(C)c3)c2C)cc1,i,3%,·,i,·,·
O=C(NC1CC(=O)N(c2ccccc2)C1)c1cc2ccccc2o1 (stereo unspecified),i,21%,-1%,i,·,·
NC(=Nc1nc(-c2ccccn2)cc2ccccc12)c1ccccn1,?,3.2µM*,·,·,?,-6%
CCCCNC(=S)N1CCC(Cc2ccccc2)CC1,18µM*,11%,-1%,i,-9%,-5%
Cc1cccc(C)c1OCc1cc(=O)n2c3c(sc2n1)CCCC3,i,35µM*,·,i,·,·
Oc1cccc(C=NN=C2c3ccccc3-c3ccccc32)c1,i,28µM*,·,·,-28%,13%
